Reference: PubChem BioAssay (NCI)
This is part of a sample that, as a whole, favours compounds with a hit. Of some 83,000 tested, about 20% had one in any assay.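 Each cell line was grown in a 96-well plate and treated with one concentration of compound for 48 hours. Values below 10 were considered active.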 A number with no mark means an inactive call. Active and inactive are the calls of the source.

Key:
Test in all cases: NCI-60 one-dose screen, 48 h (100 = growth as untreated, 0 = no growth, -100 = all killed)
Conditions in all cases: 10 µM unless noted
SK-MEL-2 melanoma = test system: SK-MEL-2 melanoma
EKVX NSCLC = test system: EKVX NSCLC
SN12C renal = test system: SN12C renal
UO-31 renal = test system: UO-31 renal
TK-10 renal = test system: TK-10 renal
CAKI-1 renal = test system: CAKI-1 renal
A498 renal = test system: A498 renal
CCRF-CEM leukemia = test system: CCRF-CEM leukemia
MOLT-4 leukemia = test system: MOLT-4 leukemia
ACHN renal = test system: ACHN renal

Structure (SMILES) | growth (SK-MEL-2 melanoma) | growth (EKVX NSCLC) | growth (SN12C renal) | growth (UO-31 renal) | growth (TK-10 renal) | growth (CAKI-1 renal) | growth (A498 renal) | growth (CCRF-CEM leukemia) | growth (MOLT-4 leukemia) | growth (ACHN renal)
CCN(CC)CCCNC(=O)c1ccc(N)cc1O | 100% | 103% | 101% | 69.7% | 106% | 106% | 56.2% | -32.8% (active) | 91% | 
CCN(CC)CCOC(=O)Nc1ccccc1Cl | 88.3% | 106% | 103% | 80.4% | 86.1% |  | 114% | 75.7% | 94.7% | 
CN(C)CCOC(=O)Nc1ccc(Cl)cc1 | 79.4% | 101% | 107% | 71.2% | 95.1% |  | 113% | 80.5% | 89.9% | 
CC(c1ccc(-n2cccn2)cc1)c1cnc(N2CCc3ccc(C(N)=O)cc3C2)s1 (configuration not stated) | 51.7% | 54.3% | 86.9% | 51.8% | 68.6% |  | 81% | 33.4% | 8.64% (active) | 
COc1cc2c(cc1OC)-c1ccc3cc4c(cc3c1N(CCCn1ccnc1)C2)OCO4 | 37.7% | 98.2% | 18.1% | 80.8% | 91.3% |  | 85.2% | 1.56% (active) | 2.11% (active) | 
Nc1ccc(CCCCc2ccccc2)c(Cl)c1 | 91.2% |  | 87.4% | 63.9% | 88.7% | 83.8% | 73.2% | 60.1% |  | 94.2%
COc1ccc(C2CC(c3cnccn3)=NN2)cc1OC (configuration not stated) | 79% | 108% | 104% | 88.7% | 82.7% |  | 112% | 75.2% | 72% | 
COc1cc2c(cc1OC)-c1ccc3cc4c(cc3c1N(CCCN1CCCCC1)C2)OCO4 | 68.8% | 69.4% | 30.5% | 37.6% | 73.2% |  | 65% | 19.6% | 6.01% (active) | 
CCN(CC)CCCC(C)NCc1ccccc1 (configuration not stated) | 80.9% | 102% | 102% | 83.5% | 83.6% |  | 105% | 120% | 110% | 
C(=C\c1nc2ccccc2[nH]1)/c1nc2ccccc2[nH]1 | 107% |  | 100% | 81.8% | 143% | 96.6% | 83.7% | 93.5% | 80.4% | 93.3%
O=C(Nc1cccc2[nH]c(C(F)(F)F)nc12)c1cc(Cl)ccc1Cl | -4.53% (active) |  | 28.7% | -3.23% (active) | 4.93% (active) | 31.3% | -7.02% (active) | 22.7% | 17.9% | 48.1%
CCCCNCC(=O)Nc1ccc(C(=O)OCC)cc1 | 93% | 98.3% | 104% | 91.8% | 96.1% |  | 101% | 79.4% | 80.7% | 
CC(C)N(CCOC(=O)Nc1ccccc1Cl)C(C)C | 104% | 99.7% | 99.1% | 85.1% | 108% |  | 109% | 83.7% | 88.6% | 
Nc1c(C(=O)c2ccc(Cl)s2)sc2nc3c(cc12)CCCC3 | 105% |  | 94.4% | 81.2% | 151% | 87% | 72% | 99.9% | 99.5% | 112%
COc1cc(-c2cccc([N+](=O)[O-])c2)c(-c2nc(-c3ccccc3)c(-c3ccccc3)n2C2CC2)cc1OC | 57.6% | 57.2% | 75.1% | 37.7% | 66.2% |  | 77.6% | 48.1% | 25.9% | 
NC(=Nc1ccc(N)cc1)C(N)=Nc1ccc(N)cc1 | -7.4% (active) | 107% | 104% | 92.9% | 87.3% |  | 91.3% |  | 124% | 

Structure (SMILES) | growth (SK-MEL-2 melanoma) | growth (EKVX NSCLC) | growth (SN12C renal) | growth (UO-31 renal) | growth (TK-10 renal) | growth (CAKI-1 renal) | growth (A498 renal) | growth (CCRF-CEM leukemia) | growth (MOLT-4 leukemia) | growth (ACHN renal)
O=C1N(c2ccccc2)C(=S)N[C@]12[C@H](c1ccccc1)C1CCCN1[C@]21C(=O)NC2C=CC(Cl)=C[C@H]21 (some centres not stated) | 91% | 100% | 98% | 71.3% | 113% |  | 107% | 77.6% | 79% | 
COc1ccc(/C(C)=N/NS(=O)(=O)c2ccc(C)cc2)cc1OC | 122% |  | 109% | 103% | 104% | 90.4% | 87.2% | 102% | 98.2% | 103%
CCC(C)NCc1ccccc1 (configuration not stated) | 92.6% | 103% | 100% | 88% | 96.9% |  | 88.8% | 83.4% | 93.5% | 
CCCCn1c(=O)[nH]c(N)c(C(c2ccc(F)cc2)c2c(N)[nH]c(=O)n(CCCC)c2=O)c1=O | 58.6% | 69.3% |  | 103% | 68.3% | 100% | 90.1% | 58% | 29.8% | 92.7%
COc1cc2c(=O)n(CCCn3ccnc3)c3c4cc5c(cc4ccc3c2cc1OC)OCO5 | 22% | 21.3% | 16.9% | -27.3% (active) | 35.3% |  | -75.6% (active) | 3.73% (active) | 3.68% (active) | 
Fc1ccc(Nc2nc(Nc3ccc(-c4nc5ccccc5[nH]4)cc3)c3cn[nH]c3n2)cc1 | 92.8% | 72.4% |  | 79.8% | 99.5% | 89.7% | 101% | 31.9% | 21.6% | 78.9%
CCCCCOC(=O)c1ccc(NC(=O)CNCC(C)C)cc1 | 103% | 90.8% | 94% | 66.5% | 98.5% |  | 71.8% | 74.3% | 86.5% | 
CCN(CC)CC(=O)Nc1cccc(C(=O)OC(C)C)c1 | 81.9% | 96.4% | 107% | 89.7% | 87.5% |  | 140% | 86.6% | 96.2% | 
CN(C)CCCCNc1ccc(NCCCCN(C)C)c2c1C(=O)c1c(O)ccc(O)c1C2=O | 98.2% | -76.2% (active) | 64.2% |  | -93.6% (active) | -91.7% (active) | 92.4% | -28.5% (active) | -34.6% (active) | -89.2% (active)
CO[C@H]1/C=C/O[C@@]2(C)Oc3c(C)c(O)c4c(c3C2=O)C(=O)C(/C=N/N(c2ccccc2)c2ccccc2)=C(NC(=O)/C(C)=C\C=C\[C@H](C)[C@H](O)[C@@H](C)[C@@H](O)[C@@H](C)[C@H](OC(C)=O)[C@@H]1C)C4=O | -60.8% (active) |  | -49.2% (active) | -19.3% (active) | -1.72% (active) | -4.42% (active) | -5.29% (active) | 1.62% (active) | 3.36% (active) | -33% (active)
COc1cc2c(cc1OC)-c1ccc3cc4c(cc3c1N(CCN1CCCC1)C2)OCO4 | 57.9% | 36.3% | -29.9% (active) | 32.7% | 34.2% |  | -2.77% (active) | -5.95% (active) | 2.96% (active) | 
CCCNCC(=O)Nc1ccc(C(=O)OC(C)(C)CC)cc1 | 95.6% | 98.1% | 105% | 86.3% | 93% |  | 108% | 104% | 89.7% | 
O=C(NC1CCOCC1)c1ccc2c(c1)CN(c1ncc(Cc3cccc(-n4cccn4)c3)s1)CC2 | 54.9% | 53.5% | 82.1% | 64.4% | 81.7% |  | 46.6% | 52.1% | 40.3% | 
C[C@@H]1C(=O)N(C[C@H](Cc2ccccc2)NC(=O)OCc2ccccc2)[C@]1(Cc1ccccc1)C(=O)OC(C)(C)C | 76.8% | 60.3% |  | 46.5% | 67.2% | 51.4% | 54% | 72.2% | 34% | 75.2%
COc1cc2c(cc1OC)-c1ccc3cc4c(cc3c1N(CCN(C)C)C2)OCO4 | 36% | 25.4% | 0.583% (active) | 24.2% | 16.6% |  | -33.8% (active) | -1.03% (active) | 0.14% (active) | 
